Results filed as inconclusive are left out. The source made the active and inactive calls. Unless noted, calls follow the shape of the dose curve; as a rule, active = well fitted curve in the direction sought with a large enough effect; inconclusive = small, poorly fitted or top-dose-only effect, or another doubt; inactive = no such curve, though single readings can be large; an effect the other way counts as inactive or inconclusive.
Tests used:
[1] = target: Ubiquitin carboxyl-terminal hydrolase 2 (Homo sapiens) (UniProt O75604); assay: qHTS Validation Assay for Inhibitors of Ubiquitin-specific Protease USP2a Using CHOP2 as the Reporter (AID 463106)
Chain of Ubiquitin carboxyl-terminal hydrolase 2 (Homo sapiens) (O75604 whole entry, looked up): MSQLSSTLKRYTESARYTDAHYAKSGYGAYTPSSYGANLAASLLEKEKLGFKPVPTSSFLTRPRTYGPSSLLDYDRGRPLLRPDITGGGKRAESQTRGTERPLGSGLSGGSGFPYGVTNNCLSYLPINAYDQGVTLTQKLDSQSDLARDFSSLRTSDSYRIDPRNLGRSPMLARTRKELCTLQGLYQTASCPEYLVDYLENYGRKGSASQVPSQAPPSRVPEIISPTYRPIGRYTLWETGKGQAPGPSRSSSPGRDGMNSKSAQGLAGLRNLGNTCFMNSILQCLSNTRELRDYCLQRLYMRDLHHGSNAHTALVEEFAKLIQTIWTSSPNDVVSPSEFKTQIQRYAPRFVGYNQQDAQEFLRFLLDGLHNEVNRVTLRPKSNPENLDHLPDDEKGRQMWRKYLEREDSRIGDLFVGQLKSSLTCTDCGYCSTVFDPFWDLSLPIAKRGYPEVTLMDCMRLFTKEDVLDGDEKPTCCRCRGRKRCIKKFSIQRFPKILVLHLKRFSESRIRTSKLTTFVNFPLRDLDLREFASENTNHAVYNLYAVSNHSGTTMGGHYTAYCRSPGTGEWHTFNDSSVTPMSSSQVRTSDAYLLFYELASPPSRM
Outline: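 Fluorescence read-out at Ex 485nm/Em 531nm after 60min RT, following addition of 25nM Ub-CHOP2 plus 25nM reporter substrate to USP2 core (10nM) pretreated 30min with compound. Data normalized to NEM full inhibition; concentration-response curves fitted.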

[2] = target: DNA polymerase III PolC-type (Bacillus subtilis (strain 168)) (UniProt P13267); assay: qHTS Validation Assay for the Inhibitors of DNA Replication in Gram-Positive Bacteria (AID 485295);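 also: reconstituted holoenzyme with PolC plus beta clamp SSB and primase; PicoGreen fluorescence of double-stranded DNA made on primed circular M13 template; series mostly up to about 57 µM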
Chain of DNA polymerase III PolC-type (Bacillus subtilis (strain 168)) (P13267 whole entry, looked up): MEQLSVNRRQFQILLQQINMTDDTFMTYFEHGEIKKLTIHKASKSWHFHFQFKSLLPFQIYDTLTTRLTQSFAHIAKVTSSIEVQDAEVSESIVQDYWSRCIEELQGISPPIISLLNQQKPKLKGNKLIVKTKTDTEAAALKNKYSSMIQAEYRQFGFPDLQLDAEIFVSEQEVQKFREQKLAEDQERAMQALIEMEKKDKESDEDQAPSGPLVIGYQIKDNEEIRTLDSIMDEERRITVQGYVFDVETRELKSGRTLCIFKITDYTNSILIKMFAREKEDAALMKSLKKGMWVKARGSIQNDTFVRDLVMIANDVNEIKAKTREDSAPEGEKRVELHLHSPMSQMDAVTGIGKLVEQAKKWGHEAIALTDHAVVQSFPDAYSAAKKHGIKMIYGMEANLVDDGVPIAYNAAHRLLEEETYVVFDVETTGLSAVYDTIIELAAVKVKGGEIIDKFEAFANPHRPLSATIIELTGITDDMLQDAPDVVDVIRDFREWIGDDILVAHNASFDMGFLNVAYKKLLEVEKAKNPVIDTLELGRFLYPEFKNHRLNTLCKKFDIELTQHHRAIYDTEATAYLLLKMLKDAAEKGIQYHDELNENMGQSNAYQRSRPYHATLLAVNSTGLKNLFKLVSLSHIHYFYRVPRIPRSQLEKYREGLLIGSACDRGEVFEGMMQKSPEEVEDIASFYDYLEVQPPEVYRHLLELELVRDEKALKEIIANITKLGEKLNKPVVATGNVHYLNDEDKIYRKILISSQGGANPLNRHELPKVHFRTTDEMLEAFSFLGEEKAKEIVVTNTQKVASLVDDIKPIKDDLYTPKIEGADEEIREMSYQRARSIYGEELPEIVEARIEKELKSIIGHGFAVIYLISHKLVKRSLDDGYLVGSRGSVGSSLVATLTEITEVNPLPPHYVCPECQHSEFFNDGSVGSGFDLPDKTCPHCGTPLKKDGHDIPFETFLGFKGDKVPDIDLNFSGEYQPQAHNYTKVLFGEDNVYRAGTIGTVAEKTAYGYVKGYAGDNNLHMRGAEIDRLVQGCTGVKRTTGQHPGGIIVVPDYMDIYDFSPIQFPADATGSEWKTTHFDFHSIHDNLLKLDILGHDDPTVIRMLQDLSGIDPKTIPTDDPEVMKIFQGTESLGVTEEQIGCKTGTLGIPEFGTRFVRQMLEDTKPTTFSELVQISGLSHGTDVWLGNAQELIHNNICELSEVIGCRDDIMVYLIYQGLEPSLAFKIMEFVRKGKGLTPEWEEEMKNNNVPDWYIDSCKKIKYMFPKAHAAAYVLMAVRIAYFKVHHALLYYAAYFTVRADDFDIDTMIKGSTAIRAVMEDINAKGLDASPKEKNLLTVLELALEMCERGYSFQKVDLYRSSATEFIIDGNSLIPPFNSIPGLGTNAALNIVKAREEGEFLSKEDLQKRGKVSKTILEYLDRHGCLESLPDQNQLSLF
Outline: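 Inhibition of DNA synthesis by the reconstituted PolC holoenzyme, monitored through PicoGreen staining of dsDNA formed from ssM13Gori, dNTPs and NTPs, with compound preincubation and room-temperature reaction.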

[3] = target: Tumor susceptibility gene 101 protein (Homo sapiens) (UniProt Q99816); assay: qHTS Validation Assay for Iinhibitors of HIV-1 Budding by Blocking the Interaction of PTAP/TSG101 (AID 485342; calls by dose curve)
Outline: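 Compound wells held the Tsg101 binding domain (10 uM) and a FITC-conjugated PTAP peptide (50 nM) in buffer at pH 7.5 containing 0.15 M NaCl and 0.01% Tween 20; polarization was recorded after 20 min, r.t.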

[4] = qHTS Validation Assay to Find Inhibitors of Chronic Active B-Cell Receptor Signaling (AID 485345; active = well fitted curve in the direction sought with a large enough effect in the main read-out, with a control signal flat, not every such curve was filed as active)
Outline: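 TMD8 ABC-DLBCL cells stably carrying doxycycline-inducible IkappaBalpha–green luciferase fusion plus unfused red luciferase; compounds 46 uM to 3 nM, 4 h at 37C with doxycycline. Corrected green/red luminescence ratio normalized to 10 uM MG-132 and basal cell wells; curves fitted.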

[5] = target: Beta-2 adrenergic receptor (Homo sapiens) (UniProt P07550); assay: qHTS validation assay of beta-arrestin-biased ligands of beta2-adrenergic receptor (AID 485366)
Chain of Beta-2 adrenergic receptor (Homo sapiens) (P07550 whole entry, looked up): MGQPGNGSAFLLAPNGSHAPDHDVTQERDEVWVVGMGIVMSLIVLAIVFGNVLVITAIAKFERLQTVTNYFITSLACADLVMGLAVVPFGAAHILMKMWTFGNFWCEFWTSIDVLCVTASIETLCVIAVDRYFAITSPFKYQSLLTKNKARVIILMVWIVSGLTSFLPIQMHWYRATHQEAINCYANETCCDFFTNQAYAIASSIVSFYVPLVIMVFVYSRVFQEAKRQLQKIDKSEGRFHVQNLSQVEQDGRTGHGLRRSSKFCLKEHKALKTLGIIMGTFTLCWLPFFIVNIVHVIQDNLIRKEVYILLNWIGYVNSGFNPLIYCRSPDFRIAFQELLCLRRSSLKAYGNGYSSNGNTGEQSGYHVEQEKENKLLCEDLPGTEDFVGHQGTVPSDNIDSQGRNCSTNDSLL
Outline: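 Agonist activity is measured as luciferase luminescence downstream of beta-arrestin recruitment to recombinant beta2-AR in Tango cells. Exposure lasts 18 hr at 37 degrees C, and curves are categorized by r2, response size and activity.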

[6] = target: Thioredoxin reductase 1, cytoplasmic (Rattus norvegicus) (UniProt O89049); assay: qHTS Assay for Substrates of Mammalian Selenoprotein Thioredoxin Reductase 1 (TrxR1) (AID 488772);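 also: series mostly up to about 57 µM; a drop in NADPH fluorescence below the no-compound background marks a TrxR1 substrate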
Outline: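 In this dual-purpose format, potential substrates are identified from the first fluorescence read after selenite addition, not from the 8-minute delta. Rat enzyme is preincubated with NADPH and then with compound at ~22 deg C.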

[7] = target: Thioredoxin reductase 1, cytoplasmic (Rattus norvegicus) (UniProt O89049); assay: qHTS Assay for Inhibitors of Mammalian Selenoprotein Thioredoxin Reductase 1 (TrxR1) (AID 488773); details: Potency: inhibition;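 also: drop in NADPH fluorescence over an 8 min run after selenite addition; series mostly up to about 57 µM; nearly all actives have a fitted effect of over 40% in size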
Outline: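 Inhibition is scored from the loss of NADPH fluorescence between first and last reads of an 8-min kinetic run. Selenite (400 uM) was the substrate, added after 15 min compound preincubation at room temperature.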

[8] = target: Flap endonuclease 1 (Homo sapiens) (UniProt P39748); assay: qHTS Validation Assay for the Inhibitors of Human Flap endonuclease 1 (FEN1) (AID 488816)
Outline: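 Enzyme reagent 10 nM; cpds pinned; 15 min RT preinc.; substrate 50 nM final; reads t=0 and 15 min; no-enzyme buffer wells as neg. control; normalized data, 4-parameter Hill fit.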

[9] = target: M-phase phosphoprotein 8 (Homo sapiens) (UniProt Q99549); assay: qHTS Validation Assay for Inhibitors for MPP8 Chromodomain Interactions with Methylated Histone Tails (AID 488949); also: nearly all actives have a fitted effect of over 55% in size; also: potency is read from the fitted curve at half-maximal effect
Outline: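 Chemiluminescent proximity assay: histidine-tag capture via nickel acceptor beads, biotin peptide via streptavidin donor beads. Protein and peptide each at 50 nM, pH 7.4, with 30 min incubations at room temperature for complex formation, compound exposure and bead binding.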

[10] = target: Chromobox protein homolog 1 (Homo sapiens) (UniProt P83916); assay: qHTS Validation Assay for Inhibitors of HP1-beta Chromodomain Interactions with Methylated Histone Tails (AID 488953); also: nearly all actives have a fitted effect of over 50% in size; also: potency is read from the fitted curve at half-maximal effect
Chain of Chromobox protein homolog 1 (Homo sapiens) (P83916 whole entry, looked up): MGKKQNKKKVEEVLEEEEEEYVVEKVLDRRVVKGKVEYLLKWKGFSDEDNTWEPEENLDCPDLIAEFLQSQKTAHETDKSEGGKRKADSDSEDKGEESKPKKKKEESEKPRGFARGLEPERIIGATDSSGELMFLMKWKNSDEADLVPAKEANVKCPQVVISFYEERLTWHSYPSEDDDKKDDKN
Outline: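 Disruption of preformed HP1-beta:H3K9me3 peptide complexes (both 50 nM, PBS pH 7.4 with 0.01% Tween-20) is measured by AlphaScreen after 30 min compound exposure at room temperature, using streptavidin donor and nickel chelate acceptor beads at 10 ug/mL final.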

[11] = target: Methanococcus maripaludis chaperonin (MmCpn) (UniProt Q6LX38); assay: High-Throughput Screening for Modulators of Cytosolic Chaperonin Activity: MmCpn Primary Screen (AID 488978)
Chain of Methanococcus maripaludis chaperonin (MmCpn) (Q6LX38 1-543): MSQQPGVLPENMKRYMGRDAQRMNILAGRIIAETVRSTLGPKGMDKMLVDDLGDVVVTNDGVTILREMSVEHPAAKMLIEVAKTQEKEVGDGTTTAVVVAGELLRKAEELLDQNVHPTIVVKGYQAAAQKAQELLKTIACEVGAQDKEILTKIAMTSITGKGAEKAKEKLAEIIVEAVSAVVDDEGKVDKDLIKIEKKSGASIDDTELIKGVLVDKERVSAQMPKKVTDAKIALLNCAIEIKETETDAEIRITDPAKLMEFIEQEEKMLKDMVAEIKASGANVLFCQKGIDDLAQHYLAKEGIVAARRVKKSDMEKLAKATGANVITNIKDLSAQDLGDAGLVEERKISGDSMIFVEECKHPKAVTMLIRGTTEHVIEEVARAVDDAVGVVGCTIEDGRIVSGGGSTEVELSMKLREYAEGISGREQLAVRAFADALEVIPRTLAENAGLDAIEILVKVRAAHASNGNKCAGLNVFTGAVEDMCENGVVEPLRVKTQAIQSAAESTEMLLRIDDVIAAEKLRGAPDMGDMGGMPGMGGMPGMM
Outline: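 HTRF readout (320 nm excitation, 590/665 nm emission) of ADP generated by 50 nM MmCpn hydrolysing 30 uM ATP during 10 min at 37C; compound preincubated 5 min RT.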

[12] = target: D(1A) dopamine receptor (Homo sapiens) (UniProt P21728); assay: HTS Assay for Allosteric Agonists of the Human D1 Dopamine Receptor: Primary Screen for Agonists (AID 488981)
Outline: (§1)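 Tetracycline-induced HEK293 Trex D1 cells with forced coupling to calcium, loaded with no-wash calcium dye; kinetic fluorescence read 180 s after compound addition for agonism, then a further 180 s after an EC20 dopamine challenge for potentiation.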

[13] = target: D(1A) dopamine receptor (Homo sapiens) (UniProt P21728); assay: HTS Assay for Allosteric Agonists of the Human D1 Dopamine Receptor: Primary Screen for Potentiators (AID 488982)
Outline: as §1

[14] = target: D(1A) dopamine receptor (Homo sapiens) (UniProt P21728); assay: HTS Assay for Allosteric Agonists of the Human D1 Dopamine Receptor: Primary Screen for Antagonists (AID 488983);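 also: calcium flux response to an EC80 dopamine challenge measured with no-wash dye; nearly all actives have a fitted effect of over 65% in size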
Outline: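 Kinetic fluorescence at 1 cycle/sec tracked intracellular calcium in force-coupled, tetracycline-inducible HEK293 T-REx D1 cells. Loss of response to an EC80 dopamine dose, given 180 s after compound, marked antagonists.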

[15] = Quantitative high throughput screen for delayed death inhibitors of the malarial parasite plastid, 48 hour incubation (AID 488752); also: nearly all actives have a fitted effect of over 65% in size; also: potency is read from the fitted curve at half-maximal effect
Outline: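 First, compound was pinned into RPMI 1640 medium containing 0.5% Albumax. Next, reporter-parasite-infected erythrocytes were added to 2% hematocrit and 0.1% parasitemia. After 48 h at 37 C under 5% CO2, luciferase detection reagent was added and luminescence read.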

[16] = target: Transient receptor potential cation channel subfamily V member 1 (Homo sapiens) (UniProt Q8NER1); assay: HTS Assay for Compounds that Act as Enhancers of the Vanilloid Receptor 1 (AID 488979)
Chain of Transient receptor potential cation channel subfamily V member 1 (Homo sapiens) (Q8NER1 whole entry, looked up): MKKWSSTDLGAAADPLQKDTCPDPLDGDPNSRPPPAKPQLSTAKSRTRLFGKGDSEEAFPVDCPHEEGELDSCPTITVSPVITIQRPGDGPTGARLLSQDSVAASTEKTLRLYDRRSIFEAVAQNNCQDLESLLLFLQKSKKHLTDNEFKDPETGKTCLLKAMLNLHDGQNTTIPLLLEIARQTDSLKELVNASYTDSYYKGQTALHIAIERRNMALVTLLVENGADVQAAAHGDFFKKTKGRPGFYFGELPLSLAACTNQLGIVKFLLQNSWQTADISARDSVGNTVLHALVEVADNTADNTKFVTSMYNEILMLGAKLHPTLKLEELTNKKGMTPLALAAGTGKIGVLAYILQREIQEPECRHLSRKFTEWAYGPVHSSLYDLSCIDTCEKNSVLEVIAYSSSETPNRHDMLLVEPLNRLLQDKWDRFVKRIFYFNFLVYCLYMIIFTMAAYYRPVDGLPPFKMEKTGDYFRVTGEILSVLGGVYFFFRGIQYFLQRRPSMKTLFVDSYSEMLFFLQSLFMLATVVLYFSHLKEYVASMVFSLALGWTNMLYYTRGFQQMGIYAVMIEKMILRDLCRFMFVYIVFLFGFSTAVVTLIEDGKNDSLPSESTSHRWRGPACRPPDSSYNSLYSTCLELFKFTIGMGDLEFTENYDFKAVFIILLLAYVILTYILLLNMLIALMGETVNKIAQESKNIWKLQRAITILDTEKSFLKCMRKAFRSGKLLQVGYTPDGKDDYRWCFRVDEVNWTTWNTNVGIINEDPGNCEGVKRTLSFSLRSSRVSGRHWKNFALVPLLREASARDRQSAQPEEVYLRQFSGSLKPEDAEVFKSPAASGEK
Outline: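 TRPV1 cells loaded with Fluo-8 calcium dye; compound added and Ca2+ signal (ex 480/em 520 nm) followed 3 min, then capsaicin at EC20 added and read 2 more min to detect enhancement.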

[17] = target: Thyrotropin receptor (Homo sapiens) (UniProt P16473); assay: qHTS Assay for Antagonists of the Thyroid Stimulating Hormone Receptor (AID 488980); also: series mostly up to about 58 µM
Chain of Thyrotropin receptor (Homo sapiens) (P16473 whole entry, looked up): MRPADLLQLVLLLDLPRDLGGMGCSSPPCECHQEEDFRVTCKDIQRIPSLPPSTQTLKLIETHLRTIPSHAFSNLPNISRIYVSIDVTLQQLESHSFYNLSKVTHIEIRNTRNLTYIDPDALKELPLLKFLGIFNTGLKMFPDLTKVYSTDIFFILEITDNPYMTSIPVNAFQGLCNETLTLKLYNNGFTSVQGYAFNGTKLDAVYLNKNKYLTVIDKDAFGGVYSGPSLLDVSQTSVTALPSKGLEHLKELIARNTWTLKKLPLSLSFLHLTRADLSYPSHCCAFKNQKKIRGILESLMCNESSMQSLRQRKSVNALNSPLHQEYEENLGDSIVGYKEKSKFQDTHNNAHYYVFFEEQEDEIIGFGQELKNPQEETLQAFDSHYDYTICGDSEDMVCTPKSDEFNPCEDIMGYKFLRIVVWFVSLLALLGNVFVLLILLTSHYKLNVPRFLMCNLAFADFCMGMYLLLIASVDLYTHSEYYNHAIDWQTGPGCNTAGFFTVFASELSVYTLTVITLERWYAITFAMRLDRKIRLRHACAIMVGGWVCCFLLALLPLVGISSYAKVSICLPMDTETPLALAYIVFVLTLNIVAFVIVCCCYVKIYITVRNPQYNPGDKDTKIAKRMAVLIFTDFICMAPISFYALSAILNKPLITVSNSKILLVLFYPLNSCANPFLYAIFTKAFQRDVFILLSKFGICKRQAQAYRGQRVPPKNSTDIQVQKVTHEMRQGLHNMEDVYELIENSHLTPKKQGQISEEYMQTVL
Outline: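 Inhibition of TSH-stimulated cAMP accumulation was quantified by homogeneous time-resolved FRET in TSHR-transfected HEK293 cells. Agonist: TSH, 4 nM final (EC80).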

[18] = target: ATP-dependent 6-phosphofructokinase (Trypanosoma brucei brucei) (UniProt O15648); assay: qHTS Validation Assay to Find Inhibitors of T. brucei phosphofructokinase (AID 485368)
Outline: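 Inhibition derived from concentration-response curves of luminescence, ranked by r2, response size and curve class; the underlying reaction used 1.25 nM PFK, 0.1 mM ATP and 0.5 mM F6P, 45 min, room temperature.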

[19] = Quantitative high throughput screen for delayed death inhibitors of the malarial parasite plastid, 96 hour incubation (AID 488745); also: potency is read from the fitted curve at half-maximal effect; nearly all actives have a fitted effect of over 70% in size
Outline: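 Readout is firefly luciferase luminescence from an integrated reporter in P. falciparum; lower signal marks inhibited growth. Cultures at 2% hematocrit and 0.1% parasitemia were treated with compound across two generations (96 h, 37 C, 5% CO2).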

Measured: Potency

CCc1c(C(=O)NCCc2ccc(N3CCCCC3)cc2)[nH]c2ccc(Cl)cc12
active: [10] 20 µM
not listed: [15] | [16] | [17] | [18] | [19]
inactive: all other assays above

COc1ccccc1CNCCCCCCNCCCCCCCCNCCCCCCNCc1ccccc1OC
active: [15] 2.94 µM | [9] 50.1 µM
not listed: [14] | [18] | [19]
inactive: all other assays above

COc1cc(C(O)CO)ccc1OS(=O)(=O)O (stereo not given)
not listed: [14] | [17] | [18] | [19]
inactive: all other assays above

C#CCN1C(C)=C(C(=O)OC)C(c2cccc([N+](=O)[O-])c2)C(C(=O)OCC)=C1C (stereo not given)
active: [19] 8.28 µM | [15] 11.7 µM
not listed: [4] | [6] | [8] | [10] | [13]
inactive: all other assays above

CN1[C@@H](CC(=O)c2ccccc2)CCC[C@H]1C[C@H](O)c1ccccc1
not listed: [8] | [9] | [13] | [18] | [19]
inactive: all other assays above

CC(N)C(=O)OC(C)(C)Cc1ccc(Cl)cc1 (stereo not given)
inactive: [1] | [2] | [3] | [4] | [5] | [6] | [7] | [11] | [13] | [14]

O=C(c1ccc(OCCCc2cnc[nH]2)cc1)C1CC1
not listed: [8] | [10] | [12] | [15] | [16] | [17] | [18] | [19]
inactive: all other assays above

COC1=C(OC)C(=O)c2ccccc2C1=O
not listed: [14] | [18] | [19]
inactive: all other assays above

NCCCCC(=O)O
not listed: [12] | [17] | [18] | [19]
inactive: all other assays above

Reference: PubChem BioAssay (NCATS)
